Values joined by “and” are separate entries in the source; they are usually repeats but may differ in a detail not shown here. Equal entries are not always repeated. The whole screen tested about 16,000 compounds, of which about 2,600 (16%) were called active. About 20% were inconclusive and are not listed. Not all results are given here. Unmarked numbers belong to inactive results. The call rests on the fitted dose curve; in most records, active means well fitted curve in the direction sought with a large enough effect; inconclusive means small, poorly fitted or top-dose-only effect, or effect the other way; inactive means no such curve, though single readings can be large or run the other way.
The compounds below were run against Cytochrome P450 2D6 (Homo sapiens) (UniProt P10635) (assay: Cytochrome panel assay with activity outcomes). Settings: recombinant CYP, pro-luciferin dealkylation, luminescence, p450-cyp2d6; series mostly up to 57.1 µM; activity, negative = inhibition: at the top concentration.
Sequence of Cytochrome P450 2D6 (Homo sapiens) (P10635 whole entry, looked up): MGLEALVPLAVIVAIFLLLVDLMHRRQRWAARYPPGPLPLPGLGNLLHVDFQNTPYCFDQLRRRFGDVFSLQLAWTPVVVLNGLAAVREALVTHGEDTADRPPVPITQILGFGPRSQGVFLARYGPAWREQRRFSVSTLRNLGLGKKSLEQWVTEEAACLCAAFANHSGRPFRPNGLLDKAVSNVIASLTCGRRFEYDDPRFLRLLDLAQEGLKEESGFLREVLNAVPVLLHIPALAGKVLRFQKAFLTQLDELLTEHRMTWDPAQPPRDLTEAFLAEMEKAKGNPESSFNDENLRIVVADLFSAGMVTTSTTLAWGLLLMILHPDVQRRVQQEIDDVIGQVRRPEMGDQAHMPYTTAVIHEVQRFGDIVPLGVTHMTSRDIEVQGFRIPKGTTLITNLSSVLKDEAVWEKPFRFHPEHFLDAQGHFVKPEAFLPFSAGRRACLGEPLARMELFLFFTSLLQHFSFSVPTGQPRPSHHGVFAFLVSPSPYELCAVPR
On the % scale 0 is the no-effect control and ±100 the full control effect.

SMILES | activity, negative = inhibition | AC50
COc1ccc(-c2csc(-n3ncc(-c4cccs4)c3N)n2)cc1 | 11.5% | 
CSc1nc2cc(S(=O)(=O)N3CCCCC3)ccc2s1 | 11.3% [at 11.4 µM] | 
COc1ccccc1NC(=S)NC(=O)c1ccc(-c2ccc(Cl)cc2)o1 | 10.4% | 
O=C(COc1ccc(/C=N/NC(=O)c2ccccc2)cc1)Nc1ccc([N+](=O)[O-])cc1 | -21% | 
Cn1c(=O)n(-c2cccc(Cl)c2)c(=O)c2c3c(sc21)COC(C)(C)C3 | 6.87% | 
CC1(C)CC(=O)C/C(=N/NC(=O)CCCOc2ccc(Cl)cc2Cl)C1 | -22.8% | 
Clc1cccc(Oc2cnc3ccccc3n2)c1 | -2.63% | 
CCCC1CCC(c2ccc(C(N)=O)cc2)CC1 (centres undefined) | 22.9% | 
Cc1ccc(NC(=O)N/C=C/c2ccco2)cc1C | -29.6% | 
Cc1ccc(/S(C)=N/S(=O)(=O)c2ccc(C)cc2)cc1 (centres undefined) | -12.1% | 
Clc1ccc(CCNc2nc3ccccc3s2)cc1 |  | 3.55 µM (active)
CCCc1nnc(SCC(=O)N2CCCCC2C)n1CCCOC (centres undefined) | 11.7% | 
O=S1(=O)C=C(N2CCOCC2)c2ccccc21 | -18.5% | 
COc1cccc(-c2cc(C(F)(F)F)n3ncc(S(=O)(=O)c4ccccc4)c3n2)c1 | 2.47% | 
Nc1nc2c(C(=O)NCc3cccs3)nnn2c2cccc(Cl)c12 | 6.61% [at 11.4 µM] | 
COc1ccc(CCNc2nc(-c3cccnc3)cs2)cc1OC |  | 7.08 µM (active)
Cc1ccc(Sc2ccc(NC(=O)c3ccc(S(C)(=O)=O)cc3Cl)cc2)cc1 | -9.39% | 
CC1=Nc2ccccc2/C1=C\c1nc(-c2ccc(C(F)(F)F)cc2)oc1O | -8.17% | 
COc1ccc(-c2csc(NC(=O)Cn3nc(C)cc3C)n2)cc1 | -0.175% | 
CC(C)OC(=O)/C(=C\c1ccc2c(c1)c1ccccc1n2C)NC(=O)c1ccccc1 | 13.2% | 
N/C(=N\c1nc2ccccc2o1)NC(=O)c1ccccc1F | -0.637% | 
O=C(/C=C/c1ccccc1)NNC(=O)c1cccnc1 | -3.07% | 
Cc1nc(SC2CC(=O)N(c3ccc([N+](=O)[O-])cc3)C2=O)nc2c1CCCC2 (centres undefined) | -1.33% | 
CS(=O)(=O)N1CCN(c2c(Cl)cccc2[N+](=O)[O-])CC1 | -12.4% | 

SMILES | activity, negative = inhibition | AC50
O=C(NC1CCCC1)c1cnn2c(C(F)(F)F)cc(-c3ccco3)nc12 | -5.58% | 
COCc1c(C(N)=O)nnn1-c1nonc1N | -10.2% | 
CC(C)C(=O)NCCc1nc2ccccc2n1CCCOc1ccc(Cl)cc1 |  | 3.16 µM (active)
Cc1ccc(C(=O)NNC(=O)C2CCCN(c3ncccn3)C2)cc1 (centres undefined) | -12.1% | 
O=C(c1cc(-c2ccncc2)nc2ccccc12)N1CCN(c2ccc(N3CCOCC3)nn2)CC1 | -13.7% | 
C[C@@H](C(=O)NCCF)[C@H]1C[C@]1(C)[C@H](NC(=O)OCc1ccccc1)c1ccccc1 |  | 6.31 µM (active)
C=CCn1c(C(C)NC(=O)c2ccccc2)n[nH]c1=S (centres undefined) | -13.1% | 
O=c1nc2ccccc2c2n1CC(CN1CCN(c3cccc(Cl)c3)CC1)N2 (centres undefined) | -35.5% | 
Fc1ccc(Nc2ncncc2-c2ccoc2)cc1 | -13.4% | 
CN(C)CCCN1CC(C(=O)O)CC1=O (centres undefined) | 19% | 
c1csc(CNc2ccnc(-c3ccoc3)n2)c1 |  | 3.16 µM (active)
CCOC(=O)c1sc2c(c1C)c(=O)c(C(=O)OCC)cn2CC | 2.44% | 
COC(=O)N1CCC2(CC1)CCN(c1cccc(-c3ccccc3)c1)CC2 | -12.4% | 
COc1ccccc1Nc1nc(-c2sc(NC(=O)c3ccccc3)nc2C)cs1 | -0.255% | 
Clc1ccc(CO[C@@H](Cn2ccnc2)c2ccc(Cl)cc2Cl)cc1 |  | 0.2 µM (active)
CN1C[C@H](c2ccccc2)C(O)([C@]2(c3ccccc3)CN(C)C[C@@H](c3ccccc3)C2=O)[C@H](c2ccccc2)C1 (some centres undefined) | -18.6% [at 11.4 µM] | 
COc1ccccc1CN1CCC2(CC1)CCN(S(=O)(=O)c1ccccc1)CC2 |  | 0.158 µM (active)
Cn1cccc1C(=O)N1CCC[C@@]2(CCN(c3ccncc3)C2)C1 | -6.49% | 
O=[N+]([O-])c1ccccc1N=Nc1c(O)[nH]c2ccc(S(=O)(=O)O)cc12 | -12.1% [at 11.4 µM] | 
CN1Cc2c(C(=O)OC(C)(C)C)ncn2-c2ccsc2C1=O | -3.58% | 
Cc1cccc(CNc2ncncc2-c2ccccc2C)c1 |  | 3.98 µM (active)
CCCCCCCCn1cc(C(C)=O)c(=O)[nH]c1=O | -17.1% | 
COc1cc(C)ccc1OCCCOc1ccccc1Cl | 7.23% | 
Cc1ccc(OCC(=O)N/N=C\c2c(C)n(C)c3ccccc23)c([N+](=O)[O-])c1 | -14.9% | 

SMILES | activity, negative = inhibition | AC50
COc1cccc(NC(=O)COC(=O)c2c3c(nc4ccccc24)CCC(C)C3)c1 (centres undefined) |  | 7.94 µM (active)
CC(C)(C)c1ccccc1OCCN1CCCC1 |  | 5.62 µM (active)
CC(C)(C)c1ccc(OCC(=O)NNC(=O)CCc2ccccc2)cc1 | -16.1% | 
COc1ccccc1C(=O)N1CCN(c2ccccn2)CC1 | -5.62% | 
CCOC(=O)c1cnc(-c2ccccc2)nc1Oc1cccc(Cl)c1 | -10.8% | 
Cc1cccc(NC(=O)CSc2nnc(-c3ccco3)c(-c3ccco3)n2)c1C |  | 12.6 µM (active)
CCOC(=O)N/N=C1/C[C@@H](O)[C@@H](O)[C@@H]2[C@@H]3C(=O)N(c4cccc(Oc5ccccc5)c4)C(=O)[C@H]3CC[C@@H]12 | 4.14% [at 11.4 µM] | 
CN(Cc1ccccc1)S(=O)(=O)c1ccc(OCC(=O)N2CCOCC2)cc1 | 8.83% | 
CCC(CC)c1nnc(NC(=O)c2cccc(S(=O)(=O)N3CCc4ccccc43)c2)s1 | -2.53% | 
N#Cc1cccc(NC(=O)N2CC[C@@]3(CCCN(C(=O)c4ccco4)C3)C2)c1 | 0.875% | 
CC(C)CO/N=C1/[C@H]2O[C@@H]2[C@@H](O)[C@H]2[C@H]1CCn1c(=O)n(-c3ccccc3)c(=O)n12 | 12.6% [at 11.4 µM] | 
N=C(N)SCc1ccc(Cl)cc1Cl (tested in a mixture with another compound) |  | 3.16 µM (active)
Cc1nc(N/N=C/c2ccccc2)nc(N(C)c2ccccc2)c1[N+](=O)[O-] | 4.53% | 
Cc1ccc(NC(=S)c2nc3ccccc3s2)cc1 | -15.2% | 
CN(C)S(=O)(=O)c1ccc(C(=O)Nc2ccc(CN3CCCC3)cc2)cc1 |  | 2.51 µM (active)
Cc1ccc(OCCCN2C(=O)C(=O)c3cccc(C)c32)cc1 |  | 14.1 µM (active)
CS(=O)(=O)N1CCC2(CC1)CN(c1ncccn1)C2 | 9.25% | 
COc1cc(C(=O)NC(=S)Nc2ccc(Cl)c(C(=O)O)c2)cc(OC)c1OC | 1.96% | 
O=C(Nc1ccc(Cl)cc1)OCc1cc(-c2ccccc2Cl)on1 | -1.65% | 
O=S(=O)(c1ccccc1)N1CCC2(CC1)CN(c1ncccn1)C2 | 5.25% | 
COc1ccc(-c2nc3c([nH]2)c(=O)n(C)c(=O)n3C)c(OC)c1 | 1.6% | 
CC(=O)Nc1ccc(Cc2ccc3[nH]c(=O)cc(C)c3c2)cc1 | 2.4% [at 11.4 µM] | 
c1ccc(-c2n[nH]c(-c3ccccc3)c2-c2nc3ccccc3[nH]2)cc1 | -22.8% | 
Cc1ccccc1-c1cncnc1NC1CCNCC1 |  | 10 µM (active)

SMILES | activity, negative = inhibition | AC50
CN1CCN(c2ccc([N+](=O)[O-])cc2C(=O)N2CCOCC2)CC1 | 14.8% | 
O=C(Nc1ccc2ccccc2c1)[C@@H]1C[C@H]1[C@@H](NP(=O)(c1ccccc1)c1ccccc1)c1ccccc1 | -10.1% | 
Cc1nc(NC(=O)c2ccco2)sc1-c1csc(Nc2ccc(Cl)cc2Cl)n1 | -25.3% | 
C[C@@H](c1ccccc1)N1C(=O)[C@H]2[C@@H]3[C@H](O)[C@H](O)CC(=O)[C@H]3CC[C@H]2C1=O | 12.3% [at 11.4 µM] and 1.84% [at 11.4 µM] | 
CC(NC(=O)c1ccc(N2CCCC2=O)cc1)c1ccccc1 (centres undefined) |  | 7.94 µM (active)
O=C(O)/C=C\C(=O)Nc1ccc2c(c1)C(=O)c1cc(F)ccc1-2 | -18.3% [at 11.4 µM] | 
CN(CCO)c1nc(N)c2c(N)nc3c(c2c1C#N)CC(=O)N3C1CCCC1 | 11.2% | 
COc1cc(C)cc(OC)c1/C=C\C(=O)O | 2.34% [at 11.4 µM] | 
COCCNC(=O)c1sc2nc(-c3ccccc3)cn2c1C | -5.78% | 
O=C(c1ccc2nc3ccc(Cl)cc3c(=O)n2c1)N1CCOCC1 | -14.8% | 
O=C1C2CCCN2c2ccc(S(=O)(=O)N3CCOCC3)cc2N1Cc1cccc(C(F)(F)F)c1 (centres undefined) | -28.2% | 
NC(=O)c1ccc(C2SCC(=O)N2Cc2ccccc2)cc1 (centres undefined) | 0.406% | 
COc1cc(CC(=O)O)ccc1O | 0.322% | 
COCC(=O)N1CCC2(CC1)CN(C(=O)Nc1cccc(F)c1)C2 | 0.536% | 
CN(C)c1ncc2nc(-c3ccccc3)c(=O)n(C3CC3)c2n1 | -20.7% | 
O=C(O)CC(O)C(=O)O (centres undefined) | -29% | 
CCCCCn1c(CN2CCN(c3cc(Cl)ccc3C)CC2)nc2c1c(=O)[nH]c(=O)n2C |  | 8.91 µM (active)
COC(=O)[C@H](CCSC)NC(=O)C/C=C\[C@@H](C)CO | 4.64% [at 11.4 µM] | 
COc1ccc(Cl)cc1NC(=O)C12CCC(C)(C(=O)O1)C2(C)C (centres undefined) | -4.4% | 
CCOC(=O)C1CCCN(C(=O)c2sc3nc(-c4ccc(OC)cc4)cn3c2C)C1 (centres undefined) | 1.59% | 
O=C(c1cnccn1)N1CCC2(CCCN(Cc3nccs3)C2)CC1 |  | 7.94 µM (active)
Cc1cc(Cl)ccc1Oc1ncc(-c2ccc(Cl)cc2)cn1 | 24% | 

— PubChem BioAssay AID1851 (National Center for Advancing Translational Sciences (NCATS), 2009)
